Laboratory results from PubChem BioAssay (Tox21).
Records with an inconclusive call do not appear. Unmarked numbers belong to inactive results. Activity calls are given as the source filed them. Calls follow the shape of the dose curve; as a rule, active = well fitted cell-killing curve with a large enough effect in the repeat runs; inconclusive = weak or mixed curves, or effect the other way; inactive = flat fitted curve, though single readings scatter.

Assay: qHTS RealTime-Glo MT Cell Viability Assay in HepG2 cells - 0 hour (AID 1224889); also: nearly all actives have a fitted effect of over 50% in size
Conditions: RealTime-Glo luminescence; series mostly up to 76.8 µM
From the text: U.S. Tox21 Program National Center for Advancing Translational Sciences [NCATS] NIH Chemical Genomics Center [NCGC] U.S. Environmental Protection Agency [EPA] National Institutes of Environmental Health Sciences [NIEHS] National Toxicology Program [NTP] U.S. Food and Drug Administration [FDA] Tox21 Assay Overview: Measure of cell viability is critical in the cell-base assay. Analysis of cell viability is necessary for the characterization of cell responses to cytotoxic drugs and environmental stress. A RealTime-Glo MT Cell Viability Assay to monitor cell viability in real time of continues cell culture during 40 hours of compound treatment was used to screen Tox21 10K library compounds in HepG2 cells. The RealTime-Glo MT Cell Viability Assay is a nonlytic, homogeneous, bioluminescent method to measure cell viability in real time using a simple, plate-based method. The assay involves adding NanoLuc luciferase and a cell-permeant prosubstrate to cells in culture. Viable cells reduce the proprietary prosubstrate to generate a substrate for NanoLuc luciferase. This substrate diffuses from cells into the surrounding culture medium, where it is rapidly used by the NanoLuc Enzyme to produce a luminescent signal. The signal correlates with the number of viable cells, making the assay well suited for cytotoxicity studies.
Tox21 Assay Protocol Summary: The mixture of HepG2 cell suspension and reagents were dispensed at 600cells/6 ul/well in 1536-well tissue culture treated black solid bottom plates using a Multidrop dispenser. After the assay plates were incubated at a 37 C/5% CO2 incubator for 5 hours, 23 nL of compounds dissolved in DMSO, positive and negative controls was transferred to the assay plate by a pintool work station. The plates were incubated at 37 C for 40 hours. The luminescence intensity were measured at 0h, 8h, 16h, 24h, 32h and 40h time points using ViewLux plate reader during compound treatment.
% is scaled to controls: 0 for no effect and ±100 for the full control effect.

Compound	outcome	activity change, negative = cytotoxicity
CCCCC(CC)COC(=O)c1c(Br)c(Br)c(Br)c(Br)c1C(=O)OCC(CC)CCCC (stereo not given)	inactive	
C[N+]1(CCC(C(N)=O)(c2ccccc2)c2ccccc2)CCCCC1	inactive	
CCCCCCCCCCCCN=C(N)N		5.28% [at 2.72 µM]
O=C(O)CCCOc1ccc(Cl)cc1Cl	inactive	
NC(=S)c1c(Cl)cccc1Cl	inactive	
Clc1ccccc1	inactive	
CN(C)C(=O)Nc1cccc(OC(=O)NC(C)(C)C)c1	inactive	
C=C(C)C(=O)OCCCCOC(=O)C(=C)C	inactive	
C[C@]12CC[C@H]3[C@@H](CCC4=CC(=O)CC[C@@H]43)[C@@H]1CC[C@@H]2OC(=O)CCc1ccccc1	inactive	
CCOP(=S)(OCC)SCSc1cc(Cl)ccc1Cl	inactive	
FC(Cl)(Cl)C(F)(Cl)Cl	inactive	
CCC1CCC(=O)O1 (stereo not given)	inactive	
CCCCCCCCCCCCCCCl	inactive	
COc1cc(CC(C)N)c(OC)cc1Br (stereo not given)	inactive	
C=CC(C)(CCC=C(C)C)OC(=O)c1ccccc1N (stereo not given)	inactive	
CCC(=O)O[C@@H]1C=C2CCC3C(CCC4(C)C3CC[C@@H]4OC(=O)CC)C2CC1 (stereo not given in full)	inactive	
C1CS1	inactive	
CCOc1cccc(C2(N3CCN(c4ccccc4)CC3)CCC(C)CC2)c1 (stereo not given)	inactive	
Nc1ccccc1C(=O)OCC(O)CO (stereo not given)	inactive	
NCCc1cc(O)c(O)cc1O	inactive	

Compound	outcome	activity change, negative = cytotoxicity
c1ccc2c(c1)sc1ccccc12	inactive	
O=C1c2ccccc2C(=O)N1SC(Cl)(Cl)Cl	inactive	
O=C(NC(=O)c1cc(F)c(F)cc1Cl)Nc1cc(F)ccc1N1CCC(C(=O)O)CC1	inactive	
Nc1c(Br)cc(Br)c2c1C(=O)c1ccccc1C2=O		-16.3% [at 15.8 µM]
C=CCc1ccccc1O	inactive	
O=[N+]([O-])/C=C/c1ccccc1	inactive	
CON(C)C(=O)Nc1ccc(Cl)cc1	inactive	
C[N+](C)(C)CCOC(=O)C(O)(c1ccccc1)c1ccccc1	inactive	
CC(C)(c1ccccc1)c1cc(-n2nc3ccccc3n2)c(O)c(C(C)(C)c2ccccc2)c1	inactive	
CC(C)c1ccc(NC(=O)N(C)C)cc1	inactive	
CCCBr	inactive	
CN(C)N	inactive	
CCc1cnc(C2=NC(C)(C(C)C)C(=O)N2)c(C(=O)O)c1 (stereo not given)	inactive	
Cc1cccc(C)c1NC1=NCCCS1	inactive	
C=CC(=O)OCC	inactive	
c1ccc2c(c1)-c1cccc3cccc-2c13	inactive	
CCC(C)(C)O	inactive	
COC1CC(=C(c2cccs2)c2cccs2)C[N+](C)(C)C1 (stereo not given)	inactive	
N#CC(C#N)=C(C#N)C#N	inactive	
C#CC(O)(C=CCl)CC (stereo not given)	inactive	
